From the supplement of paper PMC6555819

system: PXR:RXRa (NR concentration 270 nM, RXRa partner concentration 90 nM); assay: PBM binding z-score (relative to random genomic background probes); higher = stronger binding; sequences stand for … in GC…GCGATTGACAGCGTAGAATGAAGG
Method in brief: (§1)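 Probes were double-stranded and carried 34-nt variable regions with direct-repeat seeds, single-nucleotide variants, half-site ablations and random human genomic background sequences, printed on custom Agilent 4×180K protein-binding microarrays. Arrays were incubated 1 h with ligand-free nuclear receptor dimers in PBS pH 7.4, 2% milk, 0.02% Triton X-100, 1 mM DTT, 0.2 mg/mL BSA and 0.4 mg/ml salmon testes DNA. Antibodies against each partner (one per run) detected binding, and scanned fluorescence was regression-normalized. Binding z-scores use the random background probes as reference.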

Sequence | PBM binding z-score
TTACCAGGGTGAAGGTCGTTGATCCCTCTGTAGA | 1.6
TCATATAGGTAAACTGGTGAAAGTCCGTAAGTTA | 0.463
TCTATTAGTTCATTAGGGCAACCGAAACAGCGGA | 1.75
TCTTGTAGATCAACGGTTAAGAAAGCCGAAGCCT | 0.292
TCTAGTTAGTCAAAGGTCACACACTCGAAATGCG | 5.63
ATCTCTATGTAACCAAGTTCAGTGAATGCCGAAC | 1.66
TGAATGAGGTTATAAGATCACGGAACGTTGCAAA | 1.43
CGTCAAAGTTCGAGGTAACGTAACAGAAAGCAGC | 1.28
CAAACTAGGCCAAAGGTCAAAGTCGAGCCAACCA | 5.56
GCATATAGGTAATAGAAGGTGAAAGTCCGATTGT | 0.246
TCTTGTAGATCAGCAGGTTAAGAAGGCTGGCCAA | 0.183
GCTGCTAGGTCAACTGATCGTCAGCTAAAGCTCG | 1.23
TTACCAAGGGGAAGGTCGTTGATCCCTCTGTAGA | 0.711
CTCGAAAGGTTGGTTGAGGTGAGTATACGGATAA | 1.11
TCTTGTAGATAAATAGAGGTTAAGAAAGTGCGCT | 2.77
GCTCGGAGGATAAGGTCAGAGCTTTGTCCGTAGA | 1.86
TCATATCGGTAAAGGTGAAAGTCGAACGATATGA | 0.507
CGTCCAAGGTCAACGGTCAGTGAAGAGATGACGG | 4.02
GCTATTAGTTGATAGGGCAACCGAATGATTCTCG | -0.353
GATACAGGGTCAAGGCCGGAGTACGCGTATTGAT | 3.56

Sequence | PBM binding z-score
CGAACTAGGTCATTGACACGACAGTGAATAGTAA | 1.33
CCTACTGTGCCAAAGGTCATTGATTCCAATGCTC | 5.42
TCTCGGAGTACACGAAAGGTCAGAGCTCGACATC | 4
CCAGACAGGTGAAAGGGAACTCAGTCTGGTACGC | -0.0959
ATCTAAAGGTCGTGAGGTGAGTATACAGAAAGGC | 3.4
CCGACTGCGGCAAAGGTTACCATACTCAGTACGA | 1.61
TCTTGTAGCTCAGCAGGTTAAGAAAGCTGGCCAA | -0.26
CCTACTGGGCGAAAGGTCATTGATTCCAATGCTC | 4.98
ATTGAAAGGTCGTGAGGTGAGTATACAGAAAGGC | 3.07
CTAGACAGGTGAGAAGGTAACTCAGCCTCGATTA | -0.111
AGTCAAAGTTCACTAGGTGACGTAAGATTCAGCT | 4.22
TCTTGTAGATCAAGCAGGTTAAGCAAGCCTGAGT | 0.0788
GCTAGCAGGCCATTTGGTTCACTCAATGACGGGC | -0.151
CCTAGCAGGCCAAGCTGGGTCACTCAAGGCTTGA | 0.605
GCAGAGAGGTGAAACGCAGGTAACTCAGGGTGGC | 0.34
TCTTGTAGATTAAGCAGGTTAAGAAAGCCTGAGT | 0.401
CCTGGTAGGTCAATGGTCAGCTAAAGCAGCTCGC | 1.29
GCAGACAGGTGAAACGCACGTAACTCAGGGTGGC | -0.397
TCTAGAAGGCCAGAGGGTCACTCAAGAGGTACGG | 1.64
GGAGACAGGTGAAACGCAGGTAACTCAGGGTGGC | -0.298

system: PXR homodimer (NR concentration 270 nM); assay: as above
Method in brief: as §1

Sequence | PBM binding z-score
TTACCAGGGTGAAGGTCGTTGATCCCTCTGTAGA | 0.104
TCATATAGGTAAACTGGTGAAAGTCCGTAAGTTA | 0.739
TCTATTAGTTCATTAGGGCAACCGAAACAGCGGA | 1.7
TCTTGTAGATCAACGGTTAAGAAAGCCGAAGCCT | -0.149
TCTAGTTAGTCAAAGGTCACACACTCGAAATGCG | 2.01
ATCTCTATGTAACCAAGTTCAGTGAATGCCGAAC | 1.51
TGAATGAGGTTATAAGATCACGGAACGTTGCAAA | 0.182
CGTCAAAGTTCGAGGTAACGTAACAGAAAGCAGC | 0.589
CAAACTAGGCCAAAGGTCAAAGTCGAGCCAACCA | 0.846
GCATATAGGTAATAGAAGGTGAAAGTCCGATTGT | 0.153
TCTTGTAGATCAGCAGGTTAAGAAGGCTGGCCAA | -0.311
GCTGCTAGGTCAACTGATCGTCAGCTAAAGCTCG | -0.904
TTACCAAGGGGAAGGTCGTTGATCCCTCTGTAGA | -0.0192
CTCGAAAGGTTGGTTGAGGTGAGTATACGGATAA | 0.376
TCTTGTAGATAAATAGAGGTTAAGAAAGTGCGCT | 0.529
GCTCGGAGGATAAGGTCAGAGCTTTGTCCGTAGA | -0.244
TCATATCGGTAAAGGTGAAAGTCGAACGATATGA | -0.566
CGTCCAAGGTCAACGGTCAGTGAAGAGATGACGG | 0.701
GCTATTAGTTGATAGGGCAACCGAATGATTCTCG | -0.032
GATACAGGGTCAAGGCCGGAGTACGCGTATTGAT | 0.0329

Sequence | PBM binding z-score
CGAACTAGGTCATTGACACGACAGTGAATAGTAA | 0.767
CCTACTGTGCCAAAGGTCATTGATTCCAATGCTC | 2.77
TCTCGGAGTACACGAAAGGTCAGAGCTCGACATC | -0.3
CCAGACAGGTGAAAGGGAACTCAGTCTGGTACGC | -0.23
ATCTAAAGGTCGTGAGGTGAGTATACAGAAAGGC | 0.645
CCGACTGCGGCAAAGGTTACCATACTCAGTACGA | -0.16
TCTTGTAGCTCAGCAGGTTAAGAAAGCTGGCCAA | -0.524
CCTACTGGGCGAAAGGTCATTGATTCCAATGCTC | 2.08
ATTGAAAGGTCGTGAGGTGAGTATACAGAAAGGC | 0.914
CTAGACAGGTGAGAAGGTAACTCAGCCTCGATTA | 0.0997
AGTCAAAGTTCACTAGGTGACGTAAGATTCAGCT | 2.57
TCTTGTAGATCAAGCAGGTTAAGCAAGCCTGAGT | -0.00179
GCTAGCAGGCCATTTGGTTCACTCAATGACGGGC | 0.221
CCTAGCAGGCCAAGCTGGGTCACTCAAGGCTTGA | -0.579
GCAGAGAGGTGAAACGCAGGTAACTCAGGGTGGC | -0.544
TCTTGTAGATTAAGCAGGTTAAGAAAGCCTGAGT | 0.0794
CCTGGTAGGTCAATGGTCAGCTAAAGCAGCTCGC | 0.146
GCAGACAGGTGAAACGCACGTAACTCAGGGTGGC | -0.419
TCTAGAAGGCCAGAGGGTCACTCAAGAGGTACGG | 0.0475
GGAGACAGGTGAAACGCAGGTAACTCAGGGTGGC | -0.332
